The results in this text go back to PubChem BioAssay (NCATS).

Results filed as inconclusive are left out. Activity calls are given as the source filed them. Calls come from the whole dose curve; tested in HEK293 reporter line.
% is set by controls: 0 for no effect and ±100 for the full control effect.

This assay can be described thus: qHTS for Inhibitors of the Functional Ribonucleoprotein Complex (vRNP) of Lymphocytic Choriomeningitis Arenaviruses (LCMV): Viability assay - alamar blue signal for LCMV Primary Screen (AID 1347085). Note: nearly all actives have a fitted effect of over 80% in size. Particulars: alamar blue viability counter-screen, LCMV vRNP screen cells; series mostly up to 57.5 µM; activity change, negative = lower viability: at the top concentration. For orientation: In qHTS, concentration-response curves come from the screen itself.
Consider `C[C@@H]1OC(O[C@H]2[C@H](Oc3cc(O)c4c(=O)c(O)c(-c5ccc(O)cc5)oc4c3)O[C@H](CO)[C@@H](O)[C@@H]2O)[C@H](O)[C@H](O)[C@H]1O` (stereo not given in full), for which the “activity change, negative = lower viability” value is 37.8% [at 24.7 µM] (inactive).

As to `COc1ccc2[nH]c3c(c2c1)CCNC3C` (stereo not given), the “activity change, negative = lower viability” value is -5.52% (inactive).

As for `NCC1CCC(C(=O)O)CC1` (stereo not given), the “activity change, negative = lower viability” value was -1.53% (inactive).

On to `CCCC/C=C/CCCCO`, for which the “activity change, negative = lower viability” value is 15.1% [at 115 µM] (inactive).

Take `C[N+]1([O-])CCC[C@@H]1c1cccnc1` (stereo not given in full): the “activity change, negative = lower viability” value is 3.53% (inactive).

For the compound `COc1cc2oc3ccccc3c(=O)c2cc1OC`, the “activity change, negative = lower viability” value was -0.0597% (inactive).

With `CC1=C2C(=O)OC(c3ccoc3)C2(C)CCC1` (stereo not given), the “activity change, negative = lower viability” value is 2.78% (inactive).

Take `O=C(O)C(O)Cc1ccc(O)c(O)c1` (stereo not given): the “activity change, negative = lower viability” value was -17% (inactive).

In the case of `CC(/C=C/C=C(\C)C(=O)O[C@@H]1O[C@H](CO[C@@H]2O[C@H](CO)[C@@H](O)[C@H](O)[C@H]2O)[C@@H](O)[C@H](O)[C@H]1O)=C\C=C\C=C(C)\C=C\C=C(/C)C(=O)O[C@@H]1O[C@H](CO[C@@H]2O[C@H](CO)[C@@H](O)[C@H](O)[C@H]2O)[C@@H](O)[C@H](O)[C@H]1O`, the “activity change, negative = lower viability” value was 13% (inactive).

In the case of `c1cncc([C@@H]2CCCCN2)c1`, the “activity change, negative = lower viability” value was 17.6% [at 115 µM] (inactive).

For `O=c1cc(-c2ccccc2)oc2cc(O)c(O)c(O)c12`, the Potency entry was “inactive”.

Take `NCCc1ccccc1`: the “activity change, negative = lower viability” value is 19.2% (inactive).

In the case of `O=C(Nc1c(Cl)cncc1Cl)c1ccc(OC(F)F)c(OCC2CC2)c1`, the “activity change, negative = lower viability” value is -12.8% (inactive).

For `O=c1cc(-c2ccc(O)c(O)c2)oc2cc(O[C@@H]3O[C@H](CO)[C@@H](O)[C@H](O)[C@H]3O)cc(O)c12`, the “activity change, negative = lower viability” value was 1.43% (inactive).

As to `CN1C2CCC1CC(OC(=O)C(CO)c1ccccc1)C2` (stereo not given), the Potency entry is “inactive”.

For the compound `CC1=C(/C=C/C(C)=C/C=C/C(C)=C/C=C/C=C(C)/C=C/C=C(C)/C=C/C2=C(C)C[C@@H](O)CC2(C)C)C(C)(C)C[C@H](O)C1`, the “activity change, negative = lower viability” value is 14.8% (inactive).

`C[C@@H](O)[C@H]1C(=O)N2C(C(=O)OCOC(=O)C(C)(C)C)=C(SC3CN(C4=NCCS4)C3)[C@H](C)[C@H]12`: the “activity change, negative = lower viability” value is -1.87% (inactive).

Turning to `CC(=O)NCCc1c[nH]c2ccc(O)cc12`, the Potency entry was “inactive”.

Consider `CC(CC=O)CCCC(C)(C)O` (stereo not given), for which the “activity change, negative = lower viability” value was 8.89% [at 115 µM] (inactive).

On to `O=C(O)Cc1c[nH]c2ccc(O)cc12`, for which the Potency entry was “inactive”.

As to `CC1=C(O)C(=O)[C@@H]2O[C@@H]2C1=O`, the “activity change, negative = lower viability” value was -66.3% [at 115 µM] (inactive).

With `O=c1cc(-c2ccc(O)c(O)c2)oc2ccccc12`, the “activity change, negative = lower viability” value was -9.97% (inactive).

Consider `CNCC/C=C/c1cccnc1`, for which the “activity change, negative = lower viability” value was 7.47% (inactive).

In the case of `O=c1c(O)c(-c2ccc(O)c(O)c2)oc2cc(O)ccc12`, the Potency entry was “inactive”.

For `COc1ccc(CCN)cc1`, the “activity change, negative = lower viability” value was -2.22% (inactive).

As for `CC(C)=CCc1c(O)cc(O)c2c1OC(c1ccc(O)cc1)CC2=O` (stereo not given), the “activity change, negative = lower viability” value is 6.51% (inactive).

As to `O=C(O)Cc1c[nH]c2ccccc12`, the “activity change, negative = lower viability” value was 1.14% (inactive).

With `CC(=O)OCC1=C(C(=O)[O-])N2C(=O)[C@@H](NC(=O)CCC[C@@H](N)C(=O)[O-])[C@H]2SC1.[Zn+2]`, the “activity change, negative = lower viability” value was 8.07% (inactive).

For `CNCC(N)C(=O)O` (stereo not given), the “activity change, negative = lower viability” value is 14.1% (inactive).

Consider `C[Se]CC[C@H](N)C(=O)O`, for which the “activity change, negative = lower viability” value was 18.6% (inactive).

Consider `C[C@H]1CC[C@@H]2N(C1)C[C@H]1[C@@H]3C[C@H]4[C@@H](CC(=O)[C@H]5C[C@@H](O)CC[C@@]54C)[C@@H]3CC[C@H]1[C@]2(C)O`, for which the “activity change, negative = lower viability” value is -14% (inactive).

Take `O=c1cc(-c2ccc(O)cc2)oc2c([C@@H]3O[C@H](CO)[C@@H](O)[C@H](O)[C@H]3O)c(O)c([C@@H]3O[C@H](CO)[C@@H](O)[C@H](O)[C@H]3O)c(O)c12`: the “activity change, negative = lower viability” value is -0.716% (inactive).

`CN(C)Cc1c[nH]c2ccccc12`: the “activity change, negative = lower viability” value was 20.3% (inactive).

Regarding `CN1CCCCC1c1cccnc1` (stereo not given), the “activity change, negative = lower viability” value was 3.25% (inactive).

Regarding `CCN1C[C@]2(COC(=O)c3ccccc3N3C(=O)CC(C)C3=O)CC[C@H](OC)[C@@]34C5C[C@@H]6[C@@H](OC)C[C@@](O)(C5[C@H]6OC)[C@](O)([C@@H](OC)C23)[C@@H]14` (stereo not given in full), the “activity change, negative = lower viability” value was 0.316% (inactive).

Take `Cn1cccc1-c1cccnc1`: the “activity change, negative = lower viability” value was 3.01% (inactive).

`Cc1cc(O)c2c(c1)O[C@@]1(C)CC[C@H]3C(C)(C)CCCC34CO[C@@H]2[C@H]41` (stereo not given in full): the “activity change, negative = lower viability” value was -4.09% (inactive).

`CN(CCCC(=O)c1cccnc1)N=O`: the “activity change, negative = lower viability” value is 18.1% (inactive).

Turning to `c1cncc(C2CCCN2)c1` (stereo not given), the “activity change, negative = lower viability” value is 11.5% (inactive).

With `COc1cc2c(c(OC)c1OC)-c1c(cc3c(c1OC)OCO3)C[C@H](C)[C@@](C)(O)C2`, the “activity change, negative = lower viability” value is -0.217% (inactive).
